High-throughput results (PubChem BioAssay)
ALDH1A1 block = blocks purified human ALDH1A1 activity. Purified ALDH1A1, NADH fluorescence, propionaldehyde substrate. 7.3% of 220,000 active. P00352. Potency, µM (series often up to 75.3 µM), hits mostly inhibitors
IMPase Li inh = cell-permeable IMPase inhibitors with lithium potentiation. CHO-M1 cells, IP1 TR-FRET (IP-One), carbachol + lithium. Potency, µM (highest dose often 59.4 µM), usual class: inhibitors. 0.35% of 210,000 active; active = well fitted inhibition curve with a large enough effect; inconclusive = small, poorly fitted or top-dose-only effect; inactive = no such curve, though single readings can be large or run the other way;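 note: IP1 builds up when IMPase is blocked and the TR-FRET signal falls; nearly all actives have a fitted effect of over 50% in size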
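CHO cells stably expressing M1 receptor (2000/well, cultured 16–30 h) treated 30 min at 37C with compound plus low lithium. Cytosolic IP1 by TR-FRET (665/620 ratio and 620 channel) after 10 min lysis; AC50 by Hill fit.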
PNC assembly inh = blocks assembly of the perinucleolar compartment | PC3M PTB-GFP, PNC prevalence imaging, 16 h; active compounds read low | activity change (PNC), negative = inhibition, % at 10 µM | 3.1% of 140,000 active | AID 2417;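 active = readout at or below -70, meaning at least 70% loss of cells showing the perinucleolar compartment, a nuclear body marking cancer cells; inconclusive = readout between -30 and a set limit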
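Compounds are pinned in duplicate onto adhered PC3M cells stably expressing GFP-tagged PTB and incubated 16 h at 37 C. Cells are then fixed, nuclei stained with Hoechst, and PNC-positive cells counted.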
HPGD inh = blocks human HPGD enzyme activity | AID 894 | purified HPGD, NADH fluorescence kinetic, PGE2 substrate | Potency, µM, most hits filed as inhibitors | P15428 | 4.3% of 150,000 active
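NADH formation kinetics: reaction with 30 uM PGE2 and 1 mM NAD+ (final), 20 nM enzyme, Tris-HCl pH 8 with Tween 20, after 15 min compound preincubation at room temperature. Fluorescence change, last versus first of five reads.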
IMPase cell inh = IMPase inhibition in cells | CHO-M1 cells, IP1 accumulation, HTRF TR-FRET ratio | P97697 | 120,000 tested, under 10 active | inhibition (IP1 accumulation), % at 46.1 µM | AID 901; active = well fitted curve in the direction sought with a large enough effect in the signal ratio, not every such curve was filed as active; inconclusive = small, poorly fitted or top-dose-only effect, or a change in a side signal; inactive = no such curve, though single readings can be large or run the other way; the % refers to the signal ratio;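 note: cells stimulated with carbachol in lithium chloride buffer; higher means more IMPase inhibition seen as more IP1 and lower FRET ratio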
Target sequence (P97697 whole entry, looked up): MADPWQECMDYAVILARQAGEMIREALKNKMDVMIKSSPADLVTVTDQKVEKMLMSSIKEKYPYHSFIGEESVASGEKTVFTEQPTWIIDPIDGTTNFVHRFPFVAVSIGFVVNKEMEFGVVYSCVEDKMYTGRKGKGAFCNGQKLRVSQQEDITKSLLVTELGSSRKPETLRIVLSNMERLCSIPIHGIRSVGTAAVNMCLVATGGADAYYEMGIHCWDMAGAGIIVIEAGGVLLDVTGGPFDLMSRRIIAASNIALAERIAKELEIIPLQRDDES
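In this qHTS, compounds (final up to 46 uM) act on CHO-M1 cells that are then activated through the M1 receptor with carbachol, in pH 7.4 buffer containing 50 mM LiCl, for 30 min. IP1 accumulation is quantified by the IP-One immunoassay.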
A number is an active result; – = inactive; ? = inconclusive; · = not tested or not shown; [ ] = remark or other dose. A selection: hits, their analogues and other compounds. The true share with any hit is near 11%. Unless noted, calls come from the whole dose curve; as a rule, active = well fitted inhibition curve with a large enough effect (not every such curve was filed as active); inconclusive = small, poorly fitted or top-dose-only effect, or another doubt; inactive = no such curve, though single readings can be large or run the other way.

SMILES | ALDH1A1 block | IMPase Li inh | PNC assembly inh | HPGD inh | IMPase cell inh
Cc1c(Cl)cccc1NC(=O)c1cc(C2CC2)on1 | – | – | – | – | –
CSCCC(NC(=O)OC(C)(C)C)C(=O)Oc1ccc2c(=O)c(-c3ccc4c(c3)OCCO4)coc2c1 (configuration not stated) | 25µM | – | – | – | –
O=C(N/N=C/c1cn(-c2ccccc2)nc1-c1cc2ccccc2o1)c1ccncc1 | – | – | – | – | ·
CC1=C(C(N)=O)C(c2cccc(C)c2)n2nc(-c3cccc(C)c3)nc2N1 (configuration not stated) | · | · | · | · | –
Cc1ccc2c(c1)C(=O)[C@@]1(O)CCN(c3ccccc3)C1=N2 | – | – | · | – | –
C=CCNC(=O)c1onc(CCl)c1C(=O)OC | – | – | – | – | –
O=C1C2CC=CCC2C(=O)N1c1ccc(N2CCN(c3ccccn3)CC2)c([N+](=O)[O-])c1 (configuration not stated) | 18µM | – | · | · | ·
CCc1cc2ccc(C)cc2nc1SCC(=O)c1ccc(NC(C)=O)cc1 | 25µM | – | – | 8.9µM | –
CCOC(=O)N1CCN(C(=O)c2ccc3c(=O)n(CCc4ccccc4)c(=S)[nH]c3c2)CC1 | – | – | – | – | –
O=C(Nc1ccc(F)cc1)c1ccccc1 | – | – | – | – | –
Cc1cc(SCC(=O)O)nc2ccccc12 | – | – | · | · | ·
CCOC(=O)C1=C(C)NC(=S)N(C=O)C1c1ccccc1 (configuration not stated) | 2µM | – | · | · | ·
NC(=O)c1ccccc1N/C=C/C(=O)c1cccs1 | ? | – | -94 | – | –
CCN(CC)S(=O)(=O)c1cccc(NC(=S)NC(=O)/C=C/c2ccc(S(=O)(=O)N3CCOCC3)cc2)c1 | – | – | – | – | ·
COc1cccc(-c2oc3ccccc3c(=O)c2O)c1 | – | – | · | ? | –
COC(=O)NC(/C=C/c1ccccc1)C(C(C)=O)C(=O)OC (configuration not stated) | – | – | · | – | ·
S=c1[nH]nc(Cc2ccccc2)n1-c1ccccc1 | ? | – | – | ? | –
CCN(CC)c1ccc(NC(=O)c2cc(OC)cc(OC)c2)c(C)c1 | – | – | -89.2 | – | –
COc1ccc(NC(=O)COC(=O)CCCOc2ccc(Cl)cc2Cl)cc1Cl | – | – | – | 28µM | ·
CCOC(=O)CSC1=C(C#N)C(c2ccc(Cl)cc2)CC(=O)N1 (configuration not stated) | – | – | – | – | –
c1ccc(C(CCN2CC3CCC(CC3)C2)c2ccccc2)cc1 | –[13.5 µM] | – | · | – | ·
S=C(NN=C(C1CC1)C1CC1)Nc1ccccc1 | 25µM | – | – | – | –
O=C(CCS(=O)(=O)c1cc(Br)cc2c1N(C(=O)C1CC1)CC2)NCc1ccco1 | 11µM | – | – | – | ?
COc1ccccc1OCCC(=O)OCC(=O)Nc1cc(S(=O)(=O)N2CCOCC2)ccc1Cl | 6.3µM | – | · | · | ·
Cc1cccc(N2CCN(C(=O)c3cccc(N4C(=O)C5CC=CC(C)C5C4=O)c3)CC2)c1C (configuration not stated) | – | – | – | – | –
SMILES | ALDH1A1 block | IMPase Li inh | PNC assembly inh | HPGD inh | IMPase cell inh
COc1ccc(/C=C2\OC(=S)N(C)C2=O)cc1 | 20µM | – | – | – | –
Cc1cc(=O)[nH]c(SCC(=O)OCc2ccccc2)c1C#N | – | – | · | · | ·
CCOc1ccc(-n2c(=S)sc3c(=O)[nH]c(SCC(=O)N4CCC(C)CC4)nc32)cc1 | – | – | – | – | –
COCCn1c(Sc2ccc(C)cc2)nc2c1c(=O)[nH]c(=O)n2C | 13µM | – | – | – | –
COC(=O)C1=C(N)Oc2cc(C)n(Cc3cccnc3)c(=O)c2C1c1ccc(OC)c(OC)c1OC (configuration not stated) | – | – | ? | – | –[1.84 µM]
CCN(CC)c1ccc(/C=N/NC(=O)OC)c(O)c1 | ? | – | ? | ? | –
COc1ccc(CCNC(=O)CN(C)S(=O)(=O)c2ccc(Br)s2)cc1OC | – | – | -82.6 | – | ·
CSC(=NNC(=O)c1ccc(O)cc1)SC | – | – | – | 16µM | –
COC(=O)C1CSc2[nH]c(=O)sc2C1c1ccccc1 (configuration not stated) | 31.6µM | – | – | – | –
CN(C)C(CNC(=O)c1ccc(S(=O)(=O)N(C)C)cc1)Cc1ccccc1 (configuration not stated) | ? | – | · | · | ·
Cc1ccc(CN2CCSc3sccc3C2=O)cc1 | – | – | · | · | ·
